Our source for the displacement values is PubChem BioAssay AID1240 (Sanford-Burnham Center for Chemical Genomics, 2008).

Molecules are shown by their SMILES. About 800 (1.6%) of roughly 50,000 compounds showed an effect of 50% or more. What follows is part of a selection rich in strong results, with near analogues and random picks from the rest.

Bcl-2-like protein 10 (Homo sapiens), sequence (Q9HD36 whole entry, looked up): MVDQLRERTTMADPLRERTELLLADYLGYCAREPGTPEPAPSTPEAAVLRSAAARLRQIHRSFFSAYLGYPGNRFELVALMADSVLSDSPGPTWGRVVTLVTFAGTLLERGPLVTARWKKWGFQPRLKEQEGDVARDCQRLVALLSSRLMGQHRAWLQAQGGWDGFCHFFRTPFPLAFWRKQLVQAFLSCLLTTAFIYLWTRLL

This experiment addresses Bcl-2-like protein 10 (Homo sapiens) (UniProt Q9HD36). Description: Phenotype converters, Bcl-B/TR3 peptide binding displacement, primary biochemical FP (AID 1240).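 Also: 0% = Bcl-B with tracer peptide and DMSO and 100% = tracer peptide lacking Bcl-B.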 The following applies: GST-Bcl-B / FITC-TR3 peptide fluorescence polarization; stronger effect = higher value; compound at 3.75 mg/L.
As for `COc1cc(OC)c([N+](=O)[O-])cc1/C=C1/C(=O)NC(=O)N(c2ccc(Br)cc2)C1=O`, the displacement was 8.8%.
As to `O=C(/C=C/c1ccc(-c2ccc(Br)cc2)o1)c1ccc([N+](=O)[O-])cc1`, the displacement was -1.7%.
`CCOC(=O)C1=C(O)/C(=C/c2cccc([N+](=O)[O-])c2)N=C1C`: the displacement was determined as 129%.
With `Cc1oc2ccc(OCc3ccccc3Cl)cc2c1C(=O)O`, the displacement amounted to 5.8%.
For the compound `O=C1/C(=C/C2CC=CCC2)SC(=S)N1C1CCS(=O)(=O)C1` (centres undefined), the displacement turned out to be 9.6%.
The figure for `COc1ccc(N2C(=O)/C(=C/c3ccc(-c4ccccc4[N+](=O)[O-])o3)C(=O)NC2=S)cc1` is 15.9%; for `CCCCc1ccc(-c2csc(/C(C#N)=C/c3ccc(OC)c(OC)c3)n2)cc1` it is 4.8%.
For `COc1ccc(/C=C2/SC(=S)N(Cc3ccccc3)C2=O)c2ccccc12` the value was 60.2%; for `COc1cc2c(C)nc3c(c(C)nn3C)c2cc1OC`, -1.5%.
Regarding `O=C(c1ccc(Br)cc1)N1CCN(c2nc3ccc([N+](=O)[O-])cc3s2)CC1`, the displacement was 3.2%.
The figure for `Oc1c(C=Nc2cccc3nsnc23)sc2ccccc12` is -12.3%.
For `CC1CCCCN1C(=O)c1cc2nc(-c3cccs3)cc(C(F)(F)F)n2n1` (centres undefined), the displacement was 18.3%.
Take `O=C(/C=C/c1ccc([N+](=O)[O-])cc1)NC(=S)Nc1ccccc1Cl`: the displacement was -3.4%.
Consider `CCn1c(O)c(/C=N/N=C2CCCC2)c2ccc(C3=NNC(=O)CC3)cc21`, for which the displacement turned out to be 45.9%.
Consider `Cc1ccc(/C(O)=C2\C(=O)C(=O)N(c3nncs3)C2c2cccc(Cl)c2)cc1` (centres undefined), for which the displacement is 12.7%.
With `COc1ccc(OC)c(NC(=O)CN(c2cc(Cl)cc(Cl)c2)S(C)(=O)=O)c1`, the displacement was -2.6%.
Regarding `COC(=O)c1cc(Cl)c(NC(=O)C(c2ccccc2)c2ccccc2)cc1OC`, the displacement worked out at -16.6%.
As for `Nc1n[nH]c(N)c1N=Nc1cccc(C(F)(F)F)c1`, the displacement is -2.4%.
In the case of `CCOC(=O)C1=C(C)N=c2s/c(=C\c3ccc(N4CCOCC4)o3)c(=O)n2C1c1ccc(SC)cc1` (centres undefined), the displacement turned out to be -55.4%.
The figure for `O=c1c2ccccc2nc(/C=C/c2c[nH]c3ccccc23)n1-c1ccc([N+](=O)[O-])cc1` is -62.9%; for `O=C1N/C(=N/N=C\c2ccc(-c3ccc(Cl)cc3)o2)SC1Cc1ccccc1` (centres undefined) it is 17%; for `CC1=C(C(=O)OCCc2ccccc2)C(c2ccccc2Cl)CC(=O)N1` (centres undefined) it is -7.2%.
For the compound `O=C(N/N=C/c1cccs1)c1sc2cc(Cl)ccc2c1Cl`, the displacement was found to be 7.2%.
Regarding `O=C1/C(=C\c2ccc3c(c2)OCO3)SC(=S)N1C1CCS(=O)(=O)C1` (centres undefined), the displacement was found to be 106%.
Regarding `Cc1c(O)ccc2c3c(c(=O)oc12)CCC3`, the displacement is 12.3%.
Take `Cc1ccc(-c2[nH]n3c(=O)cc(-c4ccccc4)nc3c2C)cc1`: the displacement amounted to 15.2%.
As for `COc1ccccc1C(=O)N1CCN(c2nc3ccc([N+](=O)[O-])cc3s2)CC1`, the displacement is -14%.
With `CCOC(=O)c1c(NC(=O)c2ccc(Cl)cc2)sc2ccccc12`, the displacement is 39.1%.
As for `O=c1c2c(nc3cc(-c4ccc(I)cc4)[nH]n13)CCS2`, the displacement worked out at 97.5%.
With `O=C(NCC1CCS(=O)(=O)C1)OC1CCCCC1` (centres undefined), the displacement is 2%.
`Cc1ccc(-n2nc3cc(C)c(NC(=O)c4ccccc4)cc3n2)cc1`: the displacement amounted to -4.4%.
In the case of `COc1ccc(OC)c(/C=C(\C#N)c2ccc([N+](=O)[O-])cc2)c1`, the displacement stood at 4%.
In the case of `COc1ccccc1NC(=O)c1cccc2c(Br)cccc12`, the displacement came to -5.4%.
Take `CSc1nc2sc3c(c2c(=O)[nH]1)CCN(Cc1ccccc1)C3`: the displacement was 81%.
For `Cc1ccc2c(c1)NC(c1ccc(C)o1)C1=C(CC(C)(C)CC1=O)N2` (centres undefined) the value was 88.5%; for `O=C(CSc1nc2sc3c(c2c(=O)[nH]1)CCCC3)NCc1ccco1`, 59.8%.
`O=C(COc1ccc(Cl)cc1)N/N=C/c1ccc(I)o1`: the displacement is -6%.
For `Cc1cc(OCC(=O)NC2C3CC4CC(C3)CC2C4)ccc1Br` (centres undefined) the value was -6.7%; for `CCCCOc1ccc(C=C2C(=O)N(C)C(=O)N(C)C2=O)cc1`, 8.8%; for `CCOc1cc(/C=N/n2cnnc2)ccc1OCCOc1ccc(Br)cc1`, 19.3%.
The figure for `N#C/C(=C\c1cn(CC(=O)Nc2ccccc2)c2ccccc12)C(=O)Nc1ccc(F)cc1` is -30.3%.
Take `CS(=O)(=O)N(CC(=O)NCc1ccncc1)c1ccc(Oc2ccccc2)cc1`: the displacement stood at 10.2%.
As for `COc1ccc(C(=O)Nc2ccc(S(=O)(=O)NC(C)=O)cc2)cc1`, the displacement worked out at 13.1%.
In the case of `O=c1c2ccccc2nc(/C=C/c2ccc([N+](=O)[O-])cc2)n1Cc1ccccc1`, the displacement is 118%.
The figure for `CC(=NCCc1ccccc1)c1c(C(F)(F)F)[nH]n(-c2nc3ccccc3s2)c1=O` is -8.3%; for `O=C1CC(c2ccccc2)CC(O)=C1C=NCc1ccc2c(c1)OCO2` (centres undefined) it is -2.5%.
Consider `COc1cccc(C2C(C(=O)Nc3ccccc3)=C(C)N=c3s/c(=C\c4c[nH]c5ccccc45)c(=O)n32)c1` (centres undefined), for which the displacement came to 113%.
Regarding `O=C1c2cccc3cccc(c23)C(=O)N1Nc1ccc([N+](=O)[O-])cc1`, the displacement was found to be 3.8%.
As for `CCOC(=O)C1=C(c2ccccc2)N=c2s/c(=C\c3ccc(O)c(OC)c3)c(=O)n2C1c1ccc(OC)cc1` (centres undefined), the displacement came to 104%.
For the compound `Cc1onc(-c2c(Cl)cccc2Cl)c1C(=O)Nc1ccc(N(C)C)cc1`, the displacement was 12.1%.
On to `CC(C)OC(=O)c1ccc(NC(=O)c2cncc(Br)c2)cc1`, for which the displacement is 12.3%.
For `N#C/C(=C\c1ccc(-c2ccc3c(c2)COC3=O)o1)C(N)=O`, the displacement was -10.4%.
Consider `Cc1ccc(Sc2ccc(/C=c3\sc4nc5ccccc5n4c3=O)o2)cc1`, for which the displacement is 86.8%.
As to `O=C1CNC(=O)c2c(ncn2Cc2ccccc2)N1`, the displacement amounted to -13.2%.
